Compound activity: PubChem, Sanford-Burnham Center for Chemical Genomics
A selection: hits, their analogues and other compounds. The true share with any hit is near 3%.
PPC-1+TRAIL kill: kills PPC-1 cancer cells in the presence of TRAIL; PPC-1 cells + TRAIL, ATPLite viability luminescence; cell killing (% activity), % at 4 µM or 5 µM; hit rate 0.41% among 220,000;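 active = cell killing above 50% in the first pass at 4 µM, then a duplicate retest at 5 µM averaging 50% or more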
SENP6 inh: blocks the human protease SENP6; inhibition, % at 10 µM; AID 2599; Recombinant SENP6 catalytic domain, aminoluciferin luminescence; hit rate 1.8% among 330,000;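 active = inhibition above about 50% at the single tested dose, limit read from the data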
Target sequence (Q9GZR1 628-1112 limits assumed): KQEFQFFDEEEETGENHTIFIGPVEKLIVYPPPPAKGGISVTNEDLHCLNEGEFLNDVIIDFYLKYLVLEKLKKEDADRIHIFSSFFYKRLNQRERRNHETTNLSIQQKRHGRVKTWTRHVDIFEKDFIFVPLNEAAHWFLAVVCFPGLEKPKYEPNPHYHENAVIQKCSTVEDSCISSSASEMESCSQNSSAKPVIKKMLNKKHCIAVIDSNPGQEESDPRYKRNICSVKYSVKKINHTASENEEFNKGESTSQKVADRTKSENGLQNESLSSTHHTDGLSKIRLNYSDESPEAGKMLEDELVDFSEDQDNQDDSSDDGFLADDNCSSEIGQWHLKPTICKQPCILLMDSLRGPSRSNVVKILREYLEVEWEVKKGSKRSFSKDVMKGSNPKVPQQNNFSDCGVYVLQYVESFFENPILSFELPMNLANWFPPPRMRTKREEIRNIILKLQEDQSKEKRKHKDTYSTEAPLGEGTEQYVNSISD
SENP7 block: SENP7 protease inhibition. Q9BQF6. recombinant SENP7, Z-RLRGG-aminoluciferin luminescence, 40 min. inhibition, % at 5 µM. hit rate 1.5% among 330,000;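 active = inhibition above about 50% at the single test dose, limit read from the data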
C8 TRAIL sens: sensitizes caspase-8 expressing cells to TRAIL. hit rate 1% among 360,000. inhibition (viability loss, TRAIL sensitization), % at 10 µM. NB7+C8 cells + TRAIL, ATPlite viability luminescence. AID 624354;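 active = compounds causing at least 50% loss of cell viability in the single-dose screen, relative to plate controls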
SENP8 block-1: inhibitors of human SENP8 protease; recombinant SENP8, Nedd8 substrate fluorescence; inhibition, % at 20 µM; hit rate 0.64% among 360,000; AID 602440; in the data active = inhibition mostly above about 40%, no sharp cut-off; inactive = mostly below about 27%
Target sequence (Q96LD8 whole entry, looked up): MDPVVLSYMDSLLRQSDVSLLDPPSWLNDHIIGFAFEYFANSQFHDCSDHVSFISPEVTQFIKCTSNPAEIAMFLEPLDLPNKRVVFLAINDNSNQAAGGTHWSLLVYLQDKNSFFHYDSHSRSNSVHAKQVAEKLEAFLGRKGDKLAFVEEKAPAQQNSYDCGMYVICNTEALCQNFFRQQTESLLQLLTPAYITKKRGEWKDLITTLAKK
SENP8 block-2: SENP8 protease inhibition; Q96LD8; purified SENP8, Z-RLRGG-aminoluciferin cleavage, luminescence; inhibition, % at 10 µM; hit rate 1.2% among 330,000; in the data active = inhibition above about 50%
SENP8 conf: confirmation of human SENP8 protease inhibitors. hit rate 15% among 1,400. inhibition, % at 25 µM. purified SENP8, Nedd8-AMC/pro-Nedd8 cleavage fluorescence, 30 min. shares compounds with SENP8 block-1; in the data active = inhibition mostly above about 39%, no sharp cut-off; inactive = mostly below about 34%
Each line names hits and unclear results; the compound was inactive in the other large screens (follow-up assays come after a bar, where shown).

Cc1cccc(-n2c(C)cc(C=C3C(=O)c4ccccc4C3=O)c2C)c1	none
Cc1ccc(N2CCN(C(=O)C(=O)c3ccc(F)c(F)c3)CC2)cc1	none (no result: PPC-1+TRAIL kill, SENP6 inh, SENP7 block, SENP8 block-2)
Cc1ccc(C(=O)NCc2ccccn2)c(Cl)c1	SENP8 block-1 41 | SENP8 conf inactive
N#C/C(=C\C1=C(N2CCOCC2)C(=C/c2cccc([N+](=O)[O-])c2)/CC1)C(=O)Nc1ccccc1F	SENP8 block-1 47.9 (no result: SENP6 inh, SENP7 block, SENP8 block-2) | SENP8 conf inactive
Cc1nc2oc3ccc(F)cc3c(=O)c2cc1C(=O)O	none (no result: PPC-1+TRAIL kill)
CC(=O)O[C@H]1C[C@@]2(O)[C@@H](OC(=O)c3ccccc3)C3[C@@](C)([C@@H](O)C[C@H]4OC[C@@]34OC(C)=O)[C@@H](O)[C@H](OC(C)=O)C(=C1C)C2(C)C (stereo partly specified)	SENP8 block-1 43 (no result: PPC-1+TRAIL kill) | SENP8 conf inactive
CCNC(=O)C1(C)CCN(C(=O)c2cccs2)C1 (stereo unspecified)	none (no result: PPC-1+TRAIL kill, SENP6 inh, SENP7 block, SENP8 block-2)
CCC(C)(CN(C)C)OC(=O)c1ccccc1 (stereo unspecified)	none (no result: PPC-1+TRAIL kill)
Cc1cc(O)c(C(C)C)cc1N=Cc1ccccc1O	SENP8 block-1 82.4 | SENP8 conf inactive
CC(=O)c1nn(-c2ccc(Cl)cc2)cc1C(=O)c1ccccc1	none (no result: PPC-1+TRAIL kill)
CCC(C)[C@H](NC(=O)N1CC(=O)Nc2ccccc21)C(=O)N[C@H](Cc1ccccc1)C(=O)O (stereo partly specified)	SENP8 block-1 41.1 (no result: PPC-1+TRAIL kill) | SENP8 conf inactive
C/C(=N\NC(=O)c1cc(-c2cccc(OC(C)C)c2)nc2ccccc12)c1cccnc1	none (no result: PPC-1+TRAIL kill)
COC(=O)CCCC1=CC2=C(c3ccccc3)C(=O)C(C)(OC(=O)C3CCCC3)C(=O)C2=CN1C1CCCCC1 (stereo unspecified)	SENP8 block-1 43.6 | SENP8 conf 49.0
Nc1[nH]c(N=NC(=O)c2ccc(F)cc2)c2ccccc12	none
Cc1ccc(S(=O)(=O)Nc2cccc(-c3ccc(N4CCCCCC4)nn3)c2)cc1C	none (no result: PPC-1+TRAIL kill)
COc1ccc(NC(=O)CN2CCc3ccccc3C2)cc1S(=O)(=O)N1CCOCC1	SENP8 block-1 47 | SENP8 conf inactive
Cc1onc(-c2ccccc2Cl)c1-c1nc(-c2ccccn2)no1	SENP8 block-1 41 | SENP8 conf inactive
COc1ccc(NCc2nnc(SCC(=O)Nc3ccccc3)n2C)cc1	SENP8 block-1 43 | SENP8 conf inactive
Cc1cnc(C=NNC(N)=S)c2cccc(N)c12	SENP8 block-1 82 (no result: PPC-1+TRAIL kill, SENP6 inh, SENP7 block, SENP8 block-2) | SENP8 conf 43
O=[N+]([O-])c1ccc(NN=C2CC3CCC2C3)c([N+](=O)[O-])c1 (stereo unspecified)	SENP8 block-1 41 (no result: PPC-1+TRAIL kill, SENP6 inh, SENP7 block, SENP8 block-2) | SENP8 conf inactive
CCC(c1nc2ccccc2[nH]1)N(C(=O)C1=NNC(=O)CC1)c1ccccc1 (stereo unspecified)	none (no result: PPC-1+TRAIL kill, SENP6 inh, SENP7 block, SENP8 block-2)
CN1CCC2(CC1)N=C(c1ccc(F)cc1)C(=S)N2C(=O)c1ccccc1	SENP8 block-1 55 | SENP8 conf 39
COc1cccc(N2C(=O)C(CC(=O)Nc3ccc(F)cc3)N(C3CCCCC3)C2=O)c1 (stereo unspecified)	SENP8 block-1 45.6 | SENP8 conf inactive
CN1CCN(Cc2nc3ccccc3c(=O)n2Cc2nc(-c3ccc([N+](=O)[O-])cc3)cs2)CC1	SENP8 block-1 47 | SENP8 conf inactive
CCOC(=O)c1c(C)nc2c(c1-c1cc(OC)ccc1OC)C(=O)CC(C)(C)C2	SENP8 block-1 44 | SENP8 conf inactive
O=c1c2ccccc2c(C=NCc2ccccn2)c(O)n1-c1ccccc1	SENP8 block-1 26 | SENP8 conf inactive
CC(C)[C@H](NC(=O)N1c2ccccc2NC(=O)[C@@H]1C(C)C)C(=O)N[C@H](Cc1ccccc1)C(=O)O	SENP8 block-1 40.0 (no result: PPC-1+TRAIL kill) | SENP8 conf inactive
O=C(C[C@@H]1C/C=C\C[C@H](Cc2ccc(F)cc2)C(=O)OC[C@@H]2CCCN2C1=O)N[C@H](CO)Cc1ccccc1	none (no result: PPC-1+TRAIL kill)
Cc1ccc(OC(C)C(=O)N(Cc2cccs2)C2CCS(=O)(=O)C2)cc1C (stereo unspecified)	SENP8 block-1 41 | SENP8 conf inactive
COc1ccc(NC(=O)CN(C)C(=O)c2ccccc2Sc2ncnc3sc(C)c(C)c23)cc1	none (no result: PPC-1+TRAIL kill)
O=C(Nc1ccc(F)cc1F)c1ccc(-n2cccn2)nc1	none
COc1ccc(N/C=C/C(=O)c2ccc(C)cc2)c([N+](=O)[O-])c1	SENP8 block-1 44.5 (no result: PPC-1+TRAIL kill) | SENP8 conf inactive
CC(=O)c1cccc(NC(=O)c2ccc(OC3CSC3)cc2)c1	none (no result: PPC-1+TRAIL kill)
COc1cc(N(C)C)c([N+](=O)[O-])cc1C(=O)NC(C)CNc1ccc([N+](=O)[O-])cc1Cl (stereo unspecified)	SENP8 block-1 42 | SENP8 conf inactive
Cc1ccc(NC(=O)COC(=O)c2ccc([N+](=O)[O-])s2)c(C)c1	none
CC(C)N(C(=O)CSc1nn2c(=O)c(C(C)(C)C)nnc2s1)c1ccccc1	SENP8 block-1 40 | SENP8 conf inactive
Cc1cc2ccccn2c1C(=O)c1ccccc1F	SENP8 block-1 41 (no result: PPC-1+TRAIL kill) | SENP8 conf inactive
C#CCN1C(C)=CC(=O)[C@@H](O)[C@H]1c1ccccc1Br	none (no result: PPC-1+TRAIL kill, SENP6 inh, SENP7 block, SENP8 block-2)
CCN(N=O)c1ccc(C=C2C=Cc3ccccc32)cc1	SENP8 block-1 69 (no result: PPC-1+TRAIL kill, SENP6 inh, SENP7 block, SENP8 block-2) | SENP8 conf inactive
COc1ccc(S(=O)(=O)N2CCC(C(=O)N3CCN(c4ccccc4OC)CC3)CC2)cc1	SENP8 block-1 43 | SENP8 conf inactive
O=C(c1ccc(N2CCCC2)c([N+](=O)[O-])c1)N1CCc2ccccc2C1	SENP8 block-1 50 (no result: PPC-1+TRAIL kill) | SENP8 conf inactive
CCn1c(SC)nnc1C1CCCN(CC(=O)Nc2ccccc2N2CCOCC2)C1 (stereo unspecified)	none (no result: PPC-1+TRAIL kill)
Cc1ccc(-c2cc(C(=O)NCc3ccccn3)c3ccccc3n2)cc1	none
Cc1nn(Cc2ccc(Cl)cc2Cl)c(C)c1NC(=O)Cn1nc([N+](=O)[O-])c(Cl)c1C	SENP8 block-1 54 | SENP8 conf inactive
CCn1ccc(C(=O)Nc2cccc(Cl)c2)n1	none
O=C(CCS(=O)(=O)c1ccccc1)Nc1nc2cc3c(cc2s1)OCCO3	none (no result: PPC-1+TRAIL kill)
O=C(c1cccc2ccccc12)N1CCN(c2ccc([N+](=O)[O-])c(NCc3ccco3)c2)CC1	SENP8 block-1 42.4 | SENP8 conf inactive
CCOc1ccc(N/C=C/C(=O)c2ccc(OC)cc2)c([N+](=O)[O-])c1	none
CCO/C(C)=N/Oc1cc(OC)cc(OC)c1	none (no result: PPC-1+TRAIL kill, SENP6 inh, SENP7 block, SENP8 block-2)
CC1(C)OC(c2ccccc2)=C/C(=C/C=N/NC(=O)c2ccncc2)O1	SENP8 block-1 41 | SENP8 conf inactive
N#CC(C#N)=C1CCCc2sccc21	none (no result: PPC-1+TRAIL kill, SENP6 inh, SENP7 block, SENP8 block-2)
CCN1C[C@@H]2[C@@H]3C(=O)N(C)C(=O)[C@@H]3[C@](CC)(C1=O)N2C(=O)c1ccc(Cl)cc1	none (no result: PPC-1+TRAIL kill, SENP6 inh, SENP7 block, SENP8 block-2)
O=[N+]([O-])c1ccc(N/N=C2\CC3CC=CC23)c([N+](=O)[O-])c1 (stereo unspecified)	SENP8 block-1 40 | SENP8 conf inactive
COc1ccccc1CNC(=O)[C@H](C)NC(=O)C1CCN(C(=O)[C@@H]2CCCN2C(=O)OC(C)(C)C)CC1	SENP8 block-1 45 (no result: PPC-1+TRAIL kill) | SENP8 conf inactive
c1cc2c3c(cccc3c1)C(N1CCCCCC1)=N2	none
